Measured values published in PubChem BioAssay AID652017 (The Scripps Research Institute Molecular Screening Center, 2013).
Several values for one entry are separate records, joined by “and”; a condition that tells them apart may be missing. Equal values may be shown once. In all, about 370,000 compounds went through this assay and about 3,800 (1%) were called active. What follows is part of a selection rich in actives, with near analogues and random picks from the rest. Unmarked numbers belong to inactive results. No stated cut-off is given here; in the data, active means activation above about 7.8%; inactive means the rest.

Assay: SMARCA2 (BRM) function activators, primary screen, cell-based, luminescence, high throughput (AID 652017);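 further: 0% = vehicle wells and 100% = reference activator wells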
Conditions: MG213 cells, MMTV-luciferase reporter, dexamethasone, overnight; at 9.1 µM; hits give high values

| Structure (SMILES) | activation |
| --- | --- |
| COc1ccc(C)cc1S(=O)(=O)N(CC(=O)Nc1cccc([N+](=O)[O-])c1)c1ccc(C)cc1 | 9.29% (active) |
| Cc1ccc(CNC(=O)COc2ccc(S(=O)(=O)NC(C)C)cc2)cc1 | -3.1% |
| CCOC(=O)CNc1nc2ccccc2n2c(C)nnc12 | -1.96% |
| Cc1ccc(S(=O)(=O)NCc2nc3ccccc3c(=O)n2N)cc1 | -5.01% |
| N#Cc1ccc(OC[C@@H](O)CN2CCC(C(O)(c3ccccc3)c3ccccc3)CC2)c(F)c1 | 1.41% |
| Cc1cc(Br)ccc1NC(=O)CCCOc1cc(=O)n(C)c2ccccc12 | -2.55% |
| CCCCCCOC(=O)NCC(O)c1ccccc1 (stereo unspecified) | 11.2% (active) |
| Cn1c(SCC(=O)Nc2cccc(NC(=O)c3cccs3)c2)nnc1-c1ccncc1 | 2.18% |
| C=CCN1C(=O)[C@@H](CC(=O)NCCCOCCCC)[C@]2(C(=O)OCC)CCCCC/C=C/12 | -1.57% |
| Cn1c(Cc2cccs2)nnc1SCC(=O)Nc1ccccc1 | 4.18% |
| Cc1ccc(C(=O)CSc2ccccc2C(=O)O)cc1 | 9.24% (active) |
| C/C(=N\NC(=S)NCc1ccccc1)C1CCCCC1 | 1.15% |
| O=C(c1ccncc1)N1CC[C@H]2[C@H](CCCN2Cc2ccc(F)cc2)C1 | 0.1% |
| CC(C)Oc1ccc(C(=O)NCC(=O)Nc2ccc3c(c2)CCC3)cc1 | 5.66% |
| CCCCn1nnnc1C(c1cc2ccccc2o1)N(C)Cc1ccc(Cl)c(Cl)c1 (stereo unspecified) | 8.8% (active) |
| CCOC(=O)Cc1cc(=O)[nH]c(/N=C(\N)Nc2ccc(OC)cc2)n1 | -2.87% |
| CN(C)/C=C/C(=O)c1cnc2sccn2c1=O | -3.44% |
| Cc1cccc(NC(=O)C[C@H]2CC[C@H]3[C@@H](COc4ccc(NC(=O)Nc5ccccc5)cc4C(=O)N3C)O2)c1 | 2.72% |
| O=S1(=O)c2ccc(Br)cc2OC[C@H](Cc2ccccc2)N1Cc1cn(Cc2ccccc2)nn1 | -4.73% |

| Structure (SMILES) | activation |
| --- | --- |
| Cc1ccc(S(=O)(=O)N2C[C@@H]3CCCC[C@@H]3[C@@H](C)[C@H]2c2cn(Cc3ccccc3)c3ccc(F)cc23)cc1 | -2.92% |
| Cc1ccc(Nc2cc(C)nc3c(C)ccc([N+](=O)[O-])c23)cc1 | -1.39% |
| COc1ccc(C#CCNCc2ccc(OC)cc2OC)cc1 | -1.96% |
| CCOC(=O)c1cc2cc(-c3c(C(=O)OCC)oc4cc(O)cc(O)c4c3=O)ccc2o1 | -3.39% |
| CN1[C@H](Cc2ccccc2)COc2cccc(N3CCSCC3)c2S1(=O)=O | 0.97% |
| O=C(O)c1ccc(COc2c(F)c(F)cc(F)c2F)o1 | 8.75% (active) |
| NC(=O)c1oc2ccccc2c1NC(=O)CS(=O)(=O)c1ccccc1 | -2.91% |
| CCCCNC(=O)C[C@@H]1C(=O)N(CCc2ccc(Cl)cc2)C2=CCCC[C@]21C(=O)OCC | -0.47% |
| COc1ccc(OCCCC(=O)NCCc2ccccc2)cc1 | 17.9% (active) |
| COc1cc(NC(=O)C2=C(C)OCCS2)c(Cl)cc1C(=O)NCCCN1CCCC(C)C1 (stereo unspecified) | -0.17% |
| COc1ccccc1Nc1nnc(SC(C)C(=O)NC2CC2)s1 (stereo unspecified) | -2.93% |
| C/C(=N\c1nc2ccccc2n1C)c1cc(Cl)ccc1O | 0.8% |
| CC(C)N1CCCCC(NC(=O)c2ccc3ccccc3c2)C1=O (stereo unspecified) | -1.33% |
| O=C(CCS(=O)(=O)c1ccccc1)Nc1ccc(Cl)c(Cl)c1 | 1.57% |
| COc1ccc(CN2C/C(=C/c3ccccc3)N3C(=O)C[C@@H](c4ccccc4)N=C23)c(OC)c1 | -4.07% |
| COc1cccc(/C=C/C(=O)Nc2ccc3c(c2)OCCO3)c1 | 5.29% |
| Cc1ccc(CSc2nnc(SCC(=O)NN=Cc3cc(Br)ccc3F)s2)cc1 | -6.75% |
| CC(NCc1ccco1)C(=O)N1CCCCC1 (stereo unspecified) | -2.78% |
| CC(=O)c1sc(N)nc1C | -0.52% and -1.75% |

| Structure (SMILES) | activation |
| --- | --- |
| N[C@@H](Cc1ccccc1)C(=O)N1CCC[C@@H]1C(=O)N1CCC2CCN(S(=O)(=O)c3ccccc3)CC21 (stereo partly specified) | -1.95% |
| CS(=O)(=O)N1CCN(C(=O)CSc2ccccc2)CC1 | -2.96% |
| Cc1ccccc1CN1CCCCC(NC(=O)Nc2ccccc2F)C1=O (stereo unspecified) | -2.59% |
| CC(=O)c1ccc(NC(=O)c2sc3nc4n(c(=O)c3c2C)CCCCC4)cc1 | 9.72% (active) |
| CN1C[C@]2(C=C3CCCCC3n3c(=O)n(-c4ccccc4)c(=O)n32)N=C1NC(=O)c1ccccc1 (stereo partly specified) | -3.36% |
| COc1ccc(OCc2cccc(C(=O)N3CCCC3)c2)cc1 | 7.84% (active) |
| Cc1nc2ccccc2nc(=O)c1NNc1ccc([N+](=O)[O-])cc1 | 2.04% |
| O=C(NCc1ccco1)C1CCCN(S(=O)(=O)c2ccc(Cl)s2)C1 (stereo unspecified) | -1.17% |
| O=C(Nc1ccc2c(c1)[C@@H]1C[C@@H](CC(=O)N3CCCCC3)O[C@@H](CO)[C@@H]1O2)NC1CCCCC1 | -1.84% |
| Cc1cccc(C2C3=C(CCCC3=O)N=C3c4ccccc4C(=O)C32)c1 (stereo unspecified) | 1.45% |
| CCCCNC(=O)C1CCC(CNS(=O)(=O)c2ccc(NC(C)=O)cc2)CC1 (stereo unspecified) | 12.9% (active) |
| O=C(NCC1CCCO1)c1cc2c(s1)CCCC2 (stereo unspecified) | 10.9% (active) |
| COCC1CCN(C(=O)C2CCC(=O)N(CC3CCCCC3)C2)CC1 (stereo unspecified) | -3.22% |
| COc1ccccc1C(=O)NC1CCCCN(C(C)C)C1=O (stereo unspecified) | -0.79% |
| Cc1cc(NC(=O)[C@H](C)NC(=O)c2ccco2)ccc1Br | -1.37% |
| Cc1cc(-c2n[nH]c(=S)n2/N=C/C(Br)=C/c2ccccc2)n[nH]1 | 12.8% (active) |
| Cc1noc(C)c1NC(=O)Nc1cccc2c1O[C@H](CN(C)S(=O)(=O)c1c(C)noc1C)[C@@H](C)CN([C@H](C)CO)C2=O | 2.13% |
| O=C(Nc1ccc(F)cc1)c1cc2c(s1)CCCC2 | 10.2% (active) |
